Five compounds from PubChem BioAssay can be followed below.

A short description of test [1]: compounds binding Alexa647 anti-His antibody – biochemical, small-molecule microarray, 635 nm fluorescence, artefact control for SMM control protein annotation, primary screen (AID 1128).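 Also: score merges feature fluorescence with signal-to-noise for each printed compound spot.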 The following applies: higher = more signal.
In test [2] the test system is Human papillomavirus type 1a E7 protein (residues 1-88). Kind of test: HPV1a E7 small-molecule binders, primary screen, biochemical, small-molecule microarray, residues 1-88, 635 nm (AID 1129). To be noted: small-molecule microarray binding, fluorescence 635 nm; higher = more signal.
The target of test [3] is Focal adhesion kinase 1 (Homo sapiens) (UniProt Q05397). Kind of test: PTK2 protein binding on printed compound slides – biochemical, small-molecule microarray, 635/667 nm fluorescence, BSA, DTT, primary screen (AID 1130).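 Also: composite of spot emission at 667 nm and signal to noise over triplicate slides.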 To be noted: 635 nm fluorescence, higher = more signal.
Test [4] relates to Fibrinogen (Alexa647-labelled). In words: Alexa647-fibrinogen binding to printed small molecules – biochemical, small-molecule microarray, 635/667 nm fluorescence, artefact control for SMM control-protein annotation, profiling panel (AID 1131).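 Also: z-score merges 667 nm fluorescence with per-spot signal-to-noise over triplicate slides.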 The following applies: fibrinogen-A647 binding fluorescence, higher = more signal.
Test [5] addresses Follistatin (Homo sapiens) (UniProt P19883). Kind of test: FST protein binding to printed compounds – biochemical, small-molecule microarray, 635/667 nm fluorescence, primary screen (AID 1132). To be noted: 635 nm fluorescence, higher = more signal.
The target in test [6] is Fibroblast growth factor 2 (Homo sapiens) (UniProt P09038). Kind of test: basic fibroblast growth factor binding to printed compounds – biochemical, small-molecule microarray, 635/667 nm fluorescence, primary screen (AID 1133). To be noted: FGF2, fluorescence 635/667, higher = more signal.
A short description of test [7]: JC-1 mitochondrial potential readout, lung cancer cells – cell-based, A549, JC-1 fluorescence, basal, 24 h, 100 nL, profiling panel (AID 1138).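 Also: A549 lung adenocarcinoma cells under basal conditions with no added stimulus; test concentration not given here.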 To be noted: higher = more signal.
The test system of another test is Lefty1. In words: Lefty1 protein binding to printed compounds – biochemical, small-molecule microarray, 635/667 nm fluorescence, primary screen (AID 1139). The following applies: fluorescence 635/667, higher = more signal.
The subject of test [8] is wheat germ agglutinin (Triticum aestivum), Alexa647-labelled. In words: Alexa647-WGA lectin binding to printed small molecules – biochemical, small-molecule microarray, 635/667 nm fluorescence, artefact control for SMM control-protein annotation, profiling panel (AID 1140).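 Also: score merges 667 nm feature emission with signal to noise over triplicate slides.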 To be noted: WGA-A647 binding, 635 nm fluorescence, higher = more signal.
The target in test [9] is Luciferin 4-monooxygenase (Photinus pyralis) (UniProt P08659). In words: inhibition of purified Photinus pyralis luciferase – biochemical, luminescence, purified enzyme, 2006 set, primary screen (AID 1141).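 Also: cell-free assay with purified firefly luciferase at 100 ng per well in PBS; test concentration not given here.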 The following applies: purified firefly luciferase, SteadyGlo luminescence, 30 min; higher = more signal, called active from +8 up or from −8 down.
Test [10] has as its system Wnt5a (protein binding on small-molecule microarray). In words: small molecules binding Wnt5a protein – biophysical, small-molecule microarray, 635/667 nm fluorescence, primary screen (AID 1142).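 Also: fluorescence read at 667 nm with signal to noise per printed feature.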 To be noted: 635 nm fluorescence, higher = more signal.
A short description of test [11]: ATP-based viability of Huh7 replicon cells – cell-based, CellTiter-Glo luminescence, basal, 48 h, cytotoxicity control for HCV replication inhibitor project, primary screen (AID 1143).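 Also: Huh7 hepatoma cells carrying a hepatitis C replication reporter with no stimulus; test concentration not given here.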 To be noted: higher = more signal, called active from +8 up or from −8 down.
Test [12] can be described thus: basal CRE-LacZ reporter activity in PC12 – cell-based, unstimulated, primary screen (AID 1145). The following applies: no forskolin, luminescence, 4.5 h, higher = more signal, called active from +8 up or from −8 down.
A short description of test [13]: forskolin-driven CRE-LacZ activity in PC12 – cell-based, CRE-LacZ reporter, forskolin-stimulated, primary screen (AID 1146).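 Also: PC12 cells with 6xCRE LacZ reporter stimulated by forskolin 10 µM; beta-galactosidase reporter signal reflecting CREB driven transcription.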 The following applies: luminescence, 4.5 h, higher = more signal, called active from +8 up or from −8 down.
The target in test [14] is Streptavidin (Streptomyces avidinii) (UniProt P22629). In words: compounds binding control protein streptavidin – biophysical, small-molecule microarray, 635/667 nm fluorescence, artefact control for SMM compound annotation, primary screen (AID 1147).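 Also: signal reflects streptavidin binding to arrayed compounds as a control protein.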 The following applies: higher = more signal.
Test [15] is described as follows: probe aInhba binding on compound microarray – biochemical, small-molecule microarray, 635/667 nm fluorescence, primary screen (AID 1148).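 Also: score merges 667nm spot fluorescence with signal-to-noise for antibody binding to printed compounds.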 To be noted: higher = more signal.
Test [16] addresses Torsin-1A (Homo sapiens) (UniProt O14656). Kind of test: TOR1A wild-type binding on microarray – cell lysate, small-molecule microarray, lysate, 635/667 nm, primary screen (AID 1149). The following applies: COS7 hTOR1A-WT lysate, 635 nm fluorescence, higher = more signal.
Test [17] shares this target. In words: torsin A mutant lysate binding on microarrays – cell lysate, small-molecule microarray, COS7 lysate, 635/667 nm fluorescence, primary screen (AID 1150).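 Also: score pools 667 nm emission and signal to noise measuring lysate protein binding.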 The following applies: COS7 hTOR1A mutant lysate, 635 nm fluorescence, higher = more signal.
Test [18] relates to Sonic hedgehog protein (Shh). Kind of test: Sonic hedgehog microarray binding compounds – biochemical, small-molecule microarray, 635/667 nm fluorescence, primary screen (AID 1151).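 Also: Shh protein binding to compounds spotted on small-molecule microarray slides; score combines spot fluorescence intensity with signal-to-noise across triplicate slides.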 To be noted: 635 nm fluorescence, higher = more signal.

The source made the active and inactive calls.

Sequence of Focal adhesion kinase 1 (Homo sapiens) (Q05397 whole entry, looked up): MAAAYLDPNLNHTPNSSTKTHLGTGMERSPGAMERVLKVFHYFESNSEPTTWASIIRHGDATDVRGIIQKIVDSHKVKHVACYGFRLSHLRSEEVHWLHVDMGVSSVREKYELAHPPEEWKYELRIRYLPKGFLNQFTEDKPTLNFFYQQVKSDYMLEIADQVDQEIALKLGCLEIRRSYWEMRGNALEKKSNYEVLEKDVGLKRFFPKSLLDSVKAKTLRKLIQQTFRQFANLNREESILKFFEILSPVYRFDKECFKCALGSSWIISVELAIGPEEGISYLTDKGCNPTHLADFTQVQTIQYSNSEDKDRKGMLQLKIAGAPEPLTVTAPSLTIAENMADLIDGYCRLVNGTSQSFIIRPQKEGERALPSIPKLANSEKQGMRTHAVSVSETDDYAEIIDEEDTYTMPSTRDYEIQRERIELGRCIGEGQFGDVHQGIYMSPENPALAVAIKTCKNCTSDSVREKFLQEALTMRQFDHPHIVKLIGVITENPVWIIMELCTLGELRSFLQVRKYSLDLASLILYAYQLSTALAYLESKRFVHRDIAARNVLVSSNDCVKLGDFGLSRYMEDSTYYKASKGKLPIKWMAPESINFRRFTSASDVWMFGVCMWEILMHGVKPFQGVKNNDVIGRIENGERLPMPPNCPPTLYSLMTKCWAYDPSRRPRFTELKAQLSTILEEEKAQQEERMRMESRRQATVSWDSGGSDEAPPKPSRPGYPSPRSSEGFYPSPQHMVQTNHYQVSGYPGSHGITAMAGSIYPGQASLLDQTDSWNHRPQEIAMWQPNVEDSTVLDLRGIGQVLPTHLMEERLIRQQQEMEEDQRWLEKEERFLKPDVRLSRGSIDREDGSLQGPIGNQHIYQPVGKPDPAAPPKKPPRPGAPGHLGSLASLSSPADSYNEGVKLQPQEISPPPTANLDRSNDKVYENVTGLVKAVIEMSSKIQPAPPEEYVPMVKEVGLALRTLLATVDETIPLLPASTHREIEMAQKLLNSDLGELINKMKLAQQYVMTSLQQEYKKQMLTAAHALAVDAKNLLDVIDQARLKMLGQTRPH
Sequence of Fibroblast growth factor 2 (Homo sapiens) (P09038 whole entry, looked up): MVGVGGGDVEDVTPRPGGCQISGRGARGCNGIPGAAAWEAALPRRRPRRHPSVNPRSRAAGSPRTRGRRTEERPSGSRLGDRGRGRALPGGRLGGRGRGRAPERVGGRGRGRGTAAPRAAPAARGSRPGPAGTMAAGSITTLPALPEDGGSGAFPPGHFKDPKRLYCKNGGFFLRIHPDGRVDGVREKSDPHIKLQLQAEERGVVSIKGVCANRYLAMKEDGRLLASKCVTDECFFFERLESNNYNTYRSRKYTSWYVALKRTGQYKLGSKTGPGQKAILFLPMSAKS
Sequence of Follistatin (Homo sapiens) (P19883 whole entry, looked up): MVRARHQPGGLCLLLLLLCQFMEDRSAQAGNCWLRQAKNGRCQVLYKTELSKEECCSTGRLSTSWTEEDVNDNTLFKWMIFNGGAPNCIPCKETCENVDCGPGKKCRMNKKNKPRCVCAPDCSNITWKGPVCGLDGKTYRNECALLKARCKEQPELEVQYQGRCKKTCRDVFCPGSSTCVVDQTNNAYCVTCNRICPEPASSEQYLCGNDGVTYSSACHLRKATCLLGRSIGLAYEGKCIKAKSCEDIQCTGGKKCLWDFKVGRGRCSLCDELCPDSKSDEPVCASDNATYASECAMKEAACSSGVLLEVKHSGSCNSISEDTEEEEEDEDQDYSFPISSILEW
Sequence of Torsin-1A (Homo sapiens) (O14656 whole entry, looked up): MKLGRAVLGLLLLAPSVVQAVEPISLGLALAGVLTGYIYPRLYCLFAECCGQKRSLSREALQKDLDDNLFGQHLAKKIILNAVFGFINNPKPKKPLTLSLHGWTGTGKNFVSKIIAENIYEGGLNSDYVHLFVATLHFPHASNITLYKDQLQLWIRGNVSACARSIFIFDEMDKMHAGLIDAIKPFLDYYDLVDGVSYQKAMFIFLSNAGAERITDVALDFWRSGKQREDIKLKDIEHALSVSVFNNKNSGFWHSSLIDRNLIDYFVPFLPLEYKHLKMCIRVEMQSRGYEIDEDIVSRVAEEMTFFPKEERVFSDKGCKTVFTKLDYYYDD
Sequence of Luciferin 4-monooxygenase (Photinus pyralis) (P08659 whole entry, looked up): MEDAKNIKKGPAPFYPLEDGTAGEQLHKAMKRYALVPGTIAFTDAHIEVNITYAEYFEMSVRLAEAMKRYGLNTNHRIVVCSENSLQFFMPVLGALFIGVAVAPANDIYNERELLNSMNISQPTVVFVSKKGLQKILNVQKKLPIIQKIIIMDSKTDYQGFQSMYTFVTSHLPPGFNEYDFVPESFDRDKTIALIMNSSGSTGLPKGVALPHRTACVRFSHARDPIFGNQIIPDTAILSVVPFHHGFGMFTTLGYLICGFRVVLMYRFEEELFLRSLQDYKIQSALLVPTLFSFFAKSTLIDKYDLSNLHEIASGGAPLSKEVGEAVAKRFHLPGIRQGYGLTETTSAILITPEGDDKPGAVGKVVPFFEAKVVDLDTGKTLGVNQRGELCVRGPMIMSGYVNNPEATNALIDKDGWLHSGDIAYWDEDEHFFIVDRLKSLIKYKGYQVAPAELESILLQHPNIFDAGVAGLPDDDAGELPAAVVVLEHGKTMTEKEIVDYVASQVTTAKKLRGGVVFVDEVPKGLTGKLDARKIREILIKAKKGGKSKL
Sequence of Streptavidin (Streptomyces avidinii) (P22629 whole entry, looked up): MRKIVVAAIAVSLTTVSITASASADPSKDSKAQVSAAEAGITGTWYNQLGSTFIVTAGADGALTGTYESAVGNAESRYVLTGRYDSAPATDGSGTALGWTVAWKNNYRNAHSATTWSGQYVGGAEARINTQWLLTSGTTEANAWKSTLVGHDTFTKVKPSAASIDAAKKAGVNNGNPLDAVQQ

Regarding `C[C@H]1NC(=O)[C@@H](C)NC(=O)[C@@]23C(=O)N[C@@H](Cc4ccccc4)C2[C@H](C)[C@@]2(C)O[C@H]2C3/C=C/C/C=C\CNC1=O` (stereo not given in full), the composite z-score is -0.759 in test [1]; -1.84 in test [2]; -0.801 in test [3]; -0.388 in test [4]; 0.117 in test [5]; 0.0213 in [6]. Besides, the composite z-score with Lefty1 was -0.0767; in test [8], 0.0969; in test [10], 0.0845; in [14], -0.594; in [15], -0.128; with Torsin-1A (Homo sapiens) [16], 0.153. Further, the composite z-score with Torsin-1A (Homo sapiens) [17] is -0.354; in [18], 0.651. Besides, the z-score in test [7] was 1.07; in test [9], -0.919 (inactive); in test [11] it was -0.333 (inactive); in test [12] it was 3.4 (inactive); in test [13], -1.32 (inactive).
As for `Cc1ccc(S[C@]2(C(=O)NCCCN(C)C)CC(=O)N(C3CCCCC3)[C@@H]2c2ccc(CO)cc2I)cc1`, the composite z-score in test [1] was 0.731; in [2] it was -0.171; in test [3], -0.471; in [4], -1.32; in [5], -0.351; in test [6], -0.29. Also, the composite z-score with Lefty1 was -0.695; in [8], -1.54; in [10] it was -0.056; in test [14], -0.806; in test [15] it was -0.128; with Torsin-1A (Homo sapiens) [16], 0.0029. Besides, the composite z-score worked out at 0.0812 in the test with Torsin-1A (Homo sapiens) [17] and 0.0709 in test [18]. In addition, the z-score in [7] is 3.41; in test [9], -1.38 (inactive); in test [11], -6.58 (inactive); in test [12], -0.0243 (inactive); in test [13], 1.42 (inactive).
For `CC(=O)Nc1ccc([C@H]2[C@H](C)CC[C@H]3C(=O)N4[C@@H](CC[C@@H](C)[C@@H]4c4ccc(NC(C)=O)cc4)C(=O)N32)cc1`, the composite z-score turned out to be 2.46 in test [1]; 1.16 in test [2]; 0.558 in test [3]; 0.798 in test [4]; 1.19 in test [5]; 1.25 in test [6]. Also, the composite z-score is 1.54 with Lefty1; 0.994 in [8]; 0.165 in [10]; 0.627 in test [14]; 0.0275 in test [15]; 1.17 in the test with Torsin-1A (Homo sapiens) [16]. Besides, the composite z-score is 0.283 in the test with Torsin-1A (Homo sapiens) [17] and 1.34 in [18]. The z-score in test [7] is 0.673; in [9] it was -0.765 (inactive); in test [11] it was -0.446 (inactive); in [12], 3.09 (inactive); in [13], -0.876 (inactive).
Take `CO[C@H]1COC(=O)[C@@H](Cc2ccccc2)NC(=O)[C@@H](C)COC(=O)CC=C[C@@H]1C`: the composite z-score in test [1] is -0.28; in test [2], -0.0865; in [3], -0.112; in test [4], -0.277; in test [5], 1.24; in test [6], 1.01. The composite z-score in the test on Lefty1 is 1.01; in test [8], -0.744; in test [10], -0.0866; in test [14], -0.282; in [15], -0.263; in the test with Torsin-1A (Homo sapiens) [16] it was 0.379. The composite z-score is -0.0112 with Torsin-1A (Homo sapiens) [17] and 1.02 in test [18]. For the same compound, the z-score in test [7] was 1.3; in [9], -1.16 (inactive); in [11] it was 0.7 (inactive); in test [12] it was 8.02 (active); in test [13] it was -0.445 (inactive).
With `CSCC[C@@H]1NC(=O)CC=C[C@@H](C)COC(=O)[C@H](CCSC)NC(=O)CC=C[C@@H](C)COC1=O`, the composite z-score in test [1] was -0.158; in [2] it was -0.111; in [3], -0.388; in test [4], 0.017; in [5], 0.129; in test [6] it was 0.296. For the same compound, the composite z-score was 0.531 with Lefty1; -0.725 in test [8]; 0.119 in test [10]; -0.563 in test [14]; -0.146 in [15]; 0.138 with Torsin-1A (Homo sapiens) [16]. In addition, the composite z-score was found to be 0.291 in the test with Torsin-1A (Homo sapiens) [17] and 0.493 in [18]. Besides, the z-score in test [7] is 1.01; in [9], -0.731 (inactive); in [11], -3.38 (inactive); in test [12] it was -0.389 (inactive); in test [13], -0.837 (inactive).
